# Source: PubChem BioAssay
# This is one part of the list. The source made the active and inactive calls.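 Rule for the calls, unless noted: active = mean inhibition above about 50% in the one-dose retest (limit read from the data); inactive = the rest.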
# How the values were obtained:
# [1] = biological target: Protein Mdm4 (Homo sapiens) + E3 ubiquitin-protein ligase Mdm2 (Homo sapiens) (UniProt O15151+Q00987); test: human Mdm2/MdmX binding disruption – cell-based, luminescence, single concentration, set 2, confirmation (AID 504601;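 active = mean inhibition of the luminescence signal across two replicates at or above 26 percent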); conditions: SaOS-2 split-luciferase Mdm2/MdmX complementation, at 8 µM, stronger effect = higher value
# Protein Mdm4 (Homo sapiens) + E3 ubiquitin-protein ligase Mdm2 (Homo sapiens), sequence (O15151 whole entry, looked up): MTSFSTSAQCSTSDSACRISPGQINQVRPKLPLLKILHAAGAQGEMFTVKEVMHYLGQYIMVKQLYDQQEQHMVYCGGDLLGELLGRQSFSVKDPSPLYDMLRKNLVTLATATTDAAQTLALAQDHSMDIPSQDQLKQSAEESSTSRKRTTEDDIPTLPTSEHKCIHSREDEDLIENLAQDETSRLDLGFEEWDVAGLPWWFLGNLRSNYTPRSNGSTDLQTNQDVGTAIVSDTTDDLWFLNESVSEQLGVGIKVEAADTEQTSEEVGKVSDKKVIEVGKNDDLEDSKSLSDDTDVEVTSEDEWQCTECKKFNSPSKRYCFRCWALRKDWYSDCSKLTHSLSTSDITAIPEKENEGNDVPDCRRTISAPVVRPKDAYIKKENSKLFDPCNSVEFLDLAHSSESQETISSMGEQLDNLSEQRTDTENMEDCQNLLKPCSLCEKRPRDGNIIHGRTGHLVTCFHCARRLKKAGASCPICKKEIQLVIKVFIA
# Protein Mdm4 (Homo sapiens) + E3 ubiquitin-protein ligase Mdm2 (Homo sapiens), sequence (Q00987 whole entry, looked up): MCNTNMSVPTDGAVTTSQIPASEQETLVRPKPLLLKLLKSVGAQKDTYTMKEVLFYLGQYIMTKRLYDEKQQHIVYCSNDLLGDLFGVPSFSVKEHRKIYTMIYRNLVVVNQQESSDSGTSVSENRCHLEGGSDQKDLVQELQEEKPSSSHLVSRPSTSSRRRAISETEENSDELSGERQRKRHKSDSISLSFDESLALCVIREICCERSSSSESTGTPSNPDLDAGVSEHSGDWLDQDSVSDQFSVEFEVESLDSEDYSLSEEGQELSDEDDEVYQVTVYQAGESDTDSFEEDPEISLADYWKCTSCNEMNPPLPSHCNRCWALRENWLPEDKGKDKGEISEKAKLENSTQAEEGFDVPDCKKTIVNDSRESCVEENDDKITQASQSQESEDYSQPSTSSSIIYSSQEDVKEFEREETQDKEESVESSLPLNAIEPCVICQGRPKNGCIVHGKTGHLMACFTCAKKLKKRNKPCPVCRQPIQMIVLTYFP
# [2] = biological target: Sentrin-specific protease 8 (Homo sapiens) (UniProt Q96LD8); test: human SENP8 peptidase blockers, hit retest – biochemical, luminescence, single concentration, confirmation (AID 488912;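 active = mean inhibition across replicates above about 50%, limit read from the data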); conditions: Recombinant SENP8, Z-RLRGG-aminoluciferin luminescence, 60 min; at 12.5 µM; stronger effect = higher value
# Sentrin-specific protease 8 (Homo sapiens), sequence (Q96LD8 whole entry, looked up, the tested form may be a part): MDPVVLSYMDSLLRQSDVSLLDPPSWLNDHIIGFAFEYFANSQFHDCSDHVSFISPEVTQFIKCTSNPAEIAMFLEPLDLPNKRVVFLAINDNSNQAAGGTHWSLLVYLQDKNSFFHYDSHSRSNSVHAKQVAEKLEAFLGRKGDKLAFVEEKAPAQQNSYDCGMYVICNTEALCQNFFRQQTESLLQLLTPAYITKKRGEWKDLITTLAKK
# [3] = biological target: Sentrin-specific protease 6 (Homo sapiens) (UniProt Q9GZR1); test: inhibition of human SENP6 catalytic domain – biochemical, luminescence, single concentration, confirmation (AID 488915); conditions: recombinant SENP6, Z-RLRGG-aminoluciferin luminescence; at 12.5 µM; stronger effect = higher value
# Sentrin-specific protease 6 (Homo sapiens), sequence (Q9GZR1 628-1112 limits assumed): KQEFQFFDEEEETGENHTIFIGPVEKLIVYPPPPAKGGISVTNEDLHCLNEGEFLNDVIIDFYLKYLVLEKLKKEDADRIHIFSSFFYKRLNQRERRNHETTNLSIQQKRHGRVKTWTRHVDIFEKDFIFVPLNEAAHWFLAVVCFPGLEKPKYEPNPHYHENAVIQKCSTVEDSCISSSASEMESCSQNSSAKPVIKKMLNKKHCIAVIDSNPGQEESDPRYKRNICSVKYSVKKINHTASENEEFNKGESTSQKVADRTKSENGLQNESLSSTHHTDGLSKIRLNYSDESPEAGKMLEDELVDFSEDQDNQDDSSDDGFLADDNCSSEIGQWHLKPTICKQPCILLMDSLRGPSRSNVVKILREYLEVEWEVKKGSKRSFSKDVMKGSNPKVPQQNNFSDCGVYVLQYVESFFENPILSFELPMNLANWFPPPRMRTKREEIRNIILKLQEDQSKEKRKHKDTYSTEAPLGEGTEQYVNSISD
# [4] = biological target: Sentrin-specific protease 7 (Homo sapiens) (UniProt Q9BQF6); test: human SENP7 peptidase blockers, hit retest – biochemical, luminescence, single concentration, confirmation (AID 488917); conditions: recombinant SENP7, Z-RLRGG-aminoluciferin luminescence, 40 min; at 12.5 µM; stronger effect = higher value
# Sentrin-specific protease 7 (Homo sapiens), sequence (Q9BQF6 706-1050 limits assumed): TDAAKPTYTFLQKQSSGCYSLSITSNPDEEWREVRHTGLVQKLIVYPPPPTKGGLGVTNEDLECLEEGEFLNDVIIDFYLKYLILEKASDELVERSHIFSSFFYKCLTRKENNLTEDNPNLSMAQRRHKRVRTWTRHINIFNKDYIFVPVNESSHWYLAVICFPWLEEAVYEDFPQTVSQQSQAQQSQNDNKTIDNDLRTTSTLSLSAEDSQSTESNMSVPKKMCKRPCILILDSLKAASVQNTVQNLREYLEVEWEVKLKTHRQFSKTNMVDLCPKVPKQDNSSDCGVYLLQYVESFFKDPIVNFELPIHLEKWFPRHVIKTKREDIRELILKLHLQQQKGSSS
# Caspase-3 (Homo sapiens) = Caspase-3 (Homo sapiens) (UniProt P42574); test: human caspase-3 activity blockade, out-of-family – biochemical, single concentration, selectivity assay for SENP inhibitor project, confirmation (AID 488918;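 active = mean inhibition above about 50%, limit read from the data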;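 note: plate controls were enzyme with DMSO for no effect and wells without caspase-3 for full effect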); conditions: purified caspase-3, Z-DEVD-aminoluciferin luminescence, 60 min; at 12.5 µM; stronger effect = higher value
# Caspase-3 (Homo sapiens), sequence (P42574 28-227 limits assumed): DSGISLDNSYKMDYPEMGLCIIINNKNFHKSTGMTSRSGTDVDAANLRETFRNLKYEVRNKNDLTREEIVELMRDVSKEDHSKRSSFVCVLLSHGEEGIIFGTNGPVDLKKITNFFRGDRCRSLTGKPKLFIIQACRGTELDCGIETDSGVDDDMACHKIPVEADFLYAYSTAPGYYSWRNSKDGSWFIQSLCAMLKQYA
# [5] = Ultra-Glo luciferase signal interference – biochemical, single concentration, SENP8 reaction pre-completed, artefact control for SENP inhibitor project, confirmation (AID 488919;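 active = mean inhibition above about 50% when retested at one dose, limit read from the data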;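 note: plate controls were DMSO wells with completed reaction for no effect and substrate without enzyme for full effect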); conditions: Pre-incubated SENP8/Z-RLRGG-aminoluciferin, luciferase luminescence interference; at 12.5 µM; stronger effect = higher value
# [6] = apoptosome-driven caspase-3 activation blockers – biochemical, fluorescence, DEVD-Rh110, 20 µM, confirmation (AID 504614;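 active = mean inhibition of at least 40% at 20 µM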;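 note: plate controls were DMSO wells for no effect and DEVD-CHO caspase inhibitor control wells for full effect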); conditions: reconstituted apoptosome, caspase-3 DEVD-Rh110 fluorescence; at 20 µM; stronger effect = higher value
# [7] = detection-step artefacts after completed caspase reaction – biochemical, fluorescence, Rh110, 20 µM, artefact control for Apaf-1 inhibitor project, confirmation (AID 504615;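 active = signal rise of 40% or more at 20 µM, treated as a fluorescence artifact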); conditions: quenched caspase reaction, at 20 µM, stronger effect = higher value
# [8] = fluorescence interference of Apaf-1 inhibitor hits, dose response, artefact control for Apaf-1 inhibitor project (AID 588538; call rule not given here); conditions: fluorescence interference counterscreen, Apaf-1 assay format
# [9] = Brca1-Bard1 BiLC signal decrease – luminescence, single concentration, counter-screen for Mdm2/MdmX interaction inhibitor project, confirmation (AID 504668; call rule not given here); conditions: Brca1/Bard1 bimolecular luciferase complementation counterscreen, at 8 µM, stronger effect = higher value
# [10] = inhibition of PEG-3 promoter luciferase signal – cell-based, HeLa, luciferase reporter, single concentration, confirmation (AID 602417;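 active = at 20 µM dose, 40% or more inhibition averaged across four replicates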); conditions: HeLa PEG-Prom luciferase reporter, luminescence, overnight; at 20 µM; stronger effect = higher value
# [11] = HIF-2a driven luciferase blockers, single dose – luminescence, 786-0 RCC cells, confirmation (AID 651580;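 active = mean inhibition across four replicates of at least 40 percent at the single tested concentration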); conditions: HIF-2a luciferase reporter luminescence, overnight, at 18.8 µM, stronger effect = higher value
# [12] = HIF-1a luciferase reporter signal reduction – MiaPaCa-2 cells, single concentration, counter-screen for HIF-2a inhibitor project, confirmation (AID 651589;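 active = mean inhibition of the reporter signal across four replicates at the single tested dose of 50% or more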); conditions: MiaPaCa-2 HIF-1a luciferase reporter, desferoxamine, overnight; at 18.8 µM; stronger effect = higher value
# PEG-3 [13] = biological target: PEG-3 (UniProt Q6IN02); test: inhibition of PEG-3 promoter-driven reporter – cell-based, HeLa, luciferase, CREF/GAPDH counter-screen panel, dose response (AID 624167); conditions: CREF/GAPDH counter-screens; HeLa PEG-Prom luciferase reporter, overnight, run 1, dose range 1, at 100 µM (top of the series) unless noted
# PEG-3, sequence (Q6IN02 whole entry, looked up): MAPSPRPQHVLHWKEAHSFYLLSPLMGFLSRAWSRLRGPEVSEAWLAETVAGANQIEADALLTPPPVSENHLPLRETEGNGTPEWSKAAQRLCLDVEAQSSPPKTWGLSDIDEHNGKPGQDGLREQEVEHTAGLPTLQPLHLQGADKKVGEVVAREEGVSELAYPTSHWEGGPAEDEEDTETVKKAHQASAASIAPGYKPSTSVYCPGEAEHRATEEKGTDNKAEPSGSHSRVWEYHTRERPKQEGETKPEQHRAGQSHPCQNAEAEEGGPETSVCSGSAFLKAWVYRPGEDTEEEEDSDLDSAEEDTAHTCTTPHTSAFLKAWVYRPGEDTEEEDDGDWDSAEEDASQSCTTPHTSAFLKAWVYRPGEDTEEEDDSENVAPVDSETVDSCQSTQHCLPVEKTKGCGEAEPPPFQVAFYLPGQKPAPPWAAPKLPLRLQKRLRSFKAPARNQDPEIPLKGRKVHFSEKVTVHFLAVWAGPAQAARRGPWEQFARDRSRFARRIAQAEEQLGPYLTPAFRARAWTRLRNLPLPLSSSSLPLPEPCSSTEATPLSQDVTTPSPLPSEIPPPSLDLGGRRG
# PEG-3 [14] = biological target: PEG-3 (UniProt Q6IN02); test: as above; conditions: CREF/GAPDH counter-screens; HeLa PEG-Prom luciferase reporter, overnight, run 2, dose range 1, at 100 µM (top of the series) unless noted
# [15] = biological target: Tumor necrosis factor receptor superfamily member 10B (Homo sapiens) (UniProt O14763); test: viability loss of caspase-8 NB7 cells with TRAIL – with/without TRAIL, luminescence panel, confirmation (AID 651596; in the data active = activity above about 50%); conditions: NB7 neuroblastoma + caspase-8, TRAIL sensitization, NB7 Caspase-8, with TRAIL, mean of runs, at 10 µM, stronger effect = higher value
# Tumor necrosis factor receptor superfamily member 10B (Homo sapiens), sequence (O14763 whole entry, looked up): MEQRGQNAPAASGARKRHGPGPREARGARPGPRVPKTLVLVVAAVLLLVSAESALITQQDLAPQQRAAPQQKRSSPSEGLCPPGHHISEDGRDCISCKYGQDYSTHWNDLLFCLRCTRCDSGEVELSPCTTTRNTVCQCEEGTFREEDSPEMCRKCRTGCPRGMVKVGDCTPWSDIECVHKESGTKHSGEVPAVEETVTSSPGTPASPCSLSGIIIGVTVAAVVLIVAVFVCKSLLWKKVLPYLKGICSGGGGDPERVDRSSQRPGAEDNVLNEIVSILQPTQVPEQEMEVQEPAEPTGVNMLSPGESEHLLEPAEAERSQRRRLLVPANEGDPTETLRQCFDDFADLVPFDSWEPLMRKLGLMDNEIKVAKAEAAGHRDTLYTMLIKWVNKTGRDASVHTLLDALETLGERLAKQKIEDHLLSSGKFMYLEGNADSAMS
# [16] = as above; conditions: NB7 neuroblastoma + caspase-8, without TRAIL, NB7 Caspase-8, without TRAIL, mean of runs, at 10 µM
# [17] = biological target: Carboxy-terminal domain RNA polymerase II polypeptide A small phosphatase 1 (Homo sapiens) (UniProt Q9GZU7); test: SCP1 melting temperature change from compounds – biophysical, differential scanning fluorimetry, orthogonal assay for Scp-1 inhibitor project, confirmation (AID 540329;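 active = substances whose mean melting-temperature shift, as a percentage of the reference inhibitor's shift, reaches about 5.3%, limit read from the data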;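 note: 0% = Tm of DMSO wells and 100% = Tm with sodium orthovanadate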); conditions: Recombinant SCP1, Sypro Orange thermal shift Tm; at 40 µM; stronger effect = higher value
# Carboxy-terminal domain RNA polymerase II polypeptide A small phosphatase 1 (Homo sapiens), sequence (Q9GZU7 76-261 limits assumed): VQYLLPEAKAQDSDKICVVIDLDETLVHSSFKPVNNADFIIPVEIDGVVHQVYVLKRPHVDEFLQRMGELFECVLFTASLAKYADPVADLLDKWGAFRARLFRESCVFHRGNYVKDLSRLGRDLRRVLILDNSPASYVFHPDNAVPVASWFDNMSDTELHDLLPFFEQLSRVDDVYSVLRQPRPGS
# Rat fibroblasts (CREF) [18] = test: inhibition of PEG-3 promoter-driven reporter – cell-based, HeLa, luciferase, CREF/GAPDH counter-screen panel, dose response (AID 624167); conditions: CREF/GAPDH counter-screens; run 1, dose range 1, at 100 µM (top of the series)
# Rat fibroblasts (CREF) [19] = test: as above; conditions: CREF/GAPDH counter-screens; run 2, dose range 1, at 100 µM (top of the series)
# [20] = biological target: COP9 signalosome complex subunit 5 (Homo sapiens) (UniProt Q92905); test: blockers of CSN-driven cullin deneddylation – biochemical, fluorescence polarization, single concentration, SCF-Nedd8OG substrate, confirmation (AID 720654; in the data active = inhibition above about 50%;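 note: 0% = DMSO with enzyme and 100% = no enzyme wells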); conditions: Csn5 deneddylation of SCF-Nedd8OG, 90 min, at 16.6 µM, stronger effect = higher value
# [21] = biological target: 72 kDa type IV collagenase (Homo sapiens) (UniProt P08253); test: human MMP-2 inhibitors, single-point check – biochemical, fluorescence, single concentration, counter-screen for CSN deneddylation inhibitor project, confirmation (AID 720655;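 active = corrected plate-normalized z-score of 5 or more, or -5 or less, or inhibition of 15% or more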;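 note: plate controls were DMSO wells with enzyme for no effect and buffer wells lacking MMP-2 for full effect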); conditions: recombinant MMP-2, FRET substrate fluorescence, 60 min; at 16.6 µM
# 72 kDa type IV collagenase (Homo sapiens), sequence (P08253 whole entry, looked up): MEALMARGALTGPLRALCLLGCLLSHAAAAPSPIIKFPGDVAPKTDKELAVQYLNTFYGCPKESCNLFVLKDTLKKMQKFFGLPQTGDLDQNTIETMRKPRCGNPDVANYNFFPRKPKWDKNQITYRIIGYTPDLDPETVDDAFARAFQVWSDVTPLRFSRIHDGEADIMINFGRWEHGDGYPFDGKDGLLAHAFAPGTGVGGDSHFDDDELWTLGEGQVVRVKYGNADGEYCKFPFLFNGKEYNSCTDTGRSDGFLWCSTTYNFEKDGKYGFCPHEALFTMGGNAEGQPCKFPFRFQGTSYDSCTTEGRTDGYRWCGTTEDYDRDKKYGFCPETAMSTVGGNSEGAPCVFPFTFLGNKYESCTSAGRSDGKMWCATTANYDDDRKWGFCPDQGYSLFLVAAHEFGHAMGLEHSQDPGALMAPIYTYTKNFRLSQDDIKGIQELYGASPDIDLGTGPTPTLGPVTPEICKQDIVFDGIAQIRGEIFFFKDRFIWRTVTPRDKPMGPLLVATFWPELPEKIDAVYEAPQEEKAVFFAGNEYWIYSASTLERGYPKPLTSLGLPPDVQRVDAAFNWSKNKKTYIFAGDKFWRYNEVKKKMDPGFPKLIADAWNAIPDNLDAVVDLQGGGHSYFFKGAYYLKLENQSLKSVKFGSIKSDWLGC
# Prothrombin (Bos taurus) = Prothrombin (Bos taurus) (UniProt P00735); test: thrombin cleavage blockers, FP readout – biochemical, fluorescence polarization, single concentration, counter-screen for CSN deneddylation inhibitor project, confirmation (AID 720656;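 active = inhibition at or above a set limit, with a fluorescence interference ratio between 0.5 and a set maximum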); conditions: bovine thrombin cleavage of Ub4-pepOG, at 16.6 µM, stronger effect = higher value
# Prothrombin (Bos taurus), sequence (P00735 whole entry, looked up): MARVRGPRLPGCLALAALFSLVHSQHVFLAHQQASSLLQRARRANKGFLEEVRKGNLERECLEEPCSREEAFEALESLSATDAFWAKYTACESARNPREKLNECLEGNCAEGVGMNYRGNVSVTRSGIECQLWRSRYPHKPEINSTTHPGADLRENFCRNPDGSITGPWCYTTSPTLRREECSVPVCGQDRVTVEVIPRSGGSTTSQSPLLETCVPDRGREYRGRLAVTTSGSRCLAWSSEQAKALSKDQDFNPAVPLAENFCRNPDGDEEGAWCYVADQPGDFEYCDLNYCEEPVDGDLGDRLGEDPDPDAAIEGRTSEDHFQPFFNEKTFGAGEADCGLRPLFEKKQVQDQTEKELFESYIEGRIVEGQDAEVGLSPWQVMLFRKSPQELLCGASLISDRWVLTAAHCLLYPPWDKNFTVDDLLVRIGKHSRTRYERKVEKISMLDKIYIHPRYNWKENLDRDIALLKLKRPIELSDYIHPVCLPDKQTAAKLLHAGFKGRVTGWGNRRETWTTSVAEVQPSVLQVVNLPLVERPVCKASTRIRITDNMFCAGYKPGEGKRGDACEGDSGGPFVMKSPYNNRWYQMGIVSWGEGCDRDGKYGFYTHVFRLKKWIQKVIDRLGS
# [22] = NF-kB reporter suppression in CF airway cells – cell-based, GFP fluorescence, single concentration, confirmation (AID 602472; in the data active = inhibition above about 40%;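 note: stimulus PAF is a Pseudomonas aeruginosa filtrate and not platelet activating factor; plate controls were DMSO wells with stimulus for no effect and unstimulated DMSO wells for full effect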); conditions: KKLEB CF airway cells, PAF-induced NF-kB-GFP fluorescence, overnight; at 5 µM; stronger effect = higher value
# [23] = NFkB reporter suppression in cystic fibrosis bronchial cells – cell-based, uHTS hits, panel, cytotoxicity readout, dose response (AID 624344); conditions: CF bronchial epithelial cells, PAF-induced NFkB reporter inhibition, with PAF, run 1; at 79 µM (top of the series) unless noted
# [24] = as above; conditions: CF bronchial epithelial cells, PAF-induced NFkB reporter inhibition, with PAF, run 2; at 79 µM (top of the series) unless noted
compound,measurement,setting,value
COc1cccc(NC(=O)[C@H](Cc2c[nH]c3ccccc23)NC(=O)[C@@H]2Cc3ccccc3CN2)c1,inhibition,[1],98.2% (active)
CCOC(=O)/C=C/C(=O)OCC(=O)NC(c1ccccc1)c1ccccc1,inhibition,[1],99.7% (active)
Clc1ccc(C2=CSC3=Nc4cccc5cccc(c45)N23)cc1,inhibition,[2],1.7% (inactive)
same,inhibition,[3],55.9% (active)
same,inhibition,[4],7.2% (inactive)
same,inhibition,Caspase-3 (Homo sapiens),-5.7% (inactive)
same,inhibition,[5],-2.1% (inactive)
same,inhibition,[6],62.8% (active)
same,activation (fluorescence interference),[7],-1.7% (inactive)
same,IC50,[8],> 100 µM (inactive)
O=C1[C@H]2[C@@H](c3ccc(F)cc3)N3C(=O)N(c4ccc(C(F)(F)F)cc4)C(=O)[C@@]3(Cc3ccccc3)[C@H]2C(=O)N1C1CCCCC1,inhibition,[1],101% (active)
Cc1ccsc1C(=O)OCC(=O)c1cc(C)n(CC2CCCO2)c1C (configuration not stated),inhibition,[2],35.3% (inactive)
same,inhibition,[3],97.2% (active)
same,inhibition,[4],102% (active)
same,inhibition,Caspase-3 (Homo sapiens),96.7% (active)
same,inhibition,[5],58.8% (active)
same,inhibition,[9],28.9% (active)
same,inhibition,[10],80.8% (active)
same,inhibition,[11],65.9% (active)
same,inhibition,[12],80.2% (active)
same,inhibition,PEG-3 [13],96.8%
same,inhibition,PEG-3 [14],92.7%
same,activity,[15],74.5%
same,activity,[16],68.1%
COc1ccc(C(=O)NC2CCCc3c2cnn3-c2cccc(C)c2C)c(OC)n1 (configuration not stated),inhibition,[1],102% (active)
Cc1oc2c(c1C(=O)N1CCOCC1)C(=O)c1ccccc1C2=O,inhibition,[2],27.7% (inactive)
same,inhibition,[3],61% (active)
same,inhibition,[4],6% (inactive)
same,inhibition,Caspase-3 (Homo sapiens),87.5% (active)
same,inhibition,[5],-2.3% (inactive)
same,inhibition,[6],52.9% (active)
same,activation (fluorescence interference),[7],8.76% (inactive)
same,IC50,[8],> 100 µM (inactive)
CCOC(=O)c1c(-c2cccc(C)c2)csc1NC(=O)c1c(-c2ccccc2)noc1C,inhibition,[1],101% (active)
CC(=O)Nc1cccc(C(=O)OCC(=O)c2ccc3c(c2)OCO3)c1,inhibition,[2],84.2% (active)
same,inhibition,[3],83.1% (active)
same,inhibition,[4],51.3% (active)
same,inhibition,Caspase-3 (Homo sapiens),85.2% (active)
same,inhibition,[5],80.8% (active)
same,activity,[15],70.3%
same,activity,[16],60.6%
O=c1c2cc(-c3ccccc3)sc2nc2n1N=C(c1cccs1)CS2,inhibition,[2],11.6% (inactive)
same,inhibition,[3],3.2% (inactive)
same,inhibition,[4],-0.5% (inactive)
same,inhibition,Caspase-3 (Homo sapiens),8.2% (inactive)
same,inhibition,[5],3.2% (inactive)
same,thermal shift relative to vanadate control,[17],11.4% (active)
same,activity,[15],63.5%
same,activity,[16],57.9%
O=C(Nc1ccccc1)c1ccc2c(c1)OCCCO2,inhibition,[2],78.5% (active)
same,inhibition,[3],77.7% (active)
same,inhibition,[4],94.2% (active)
same,inhibition,Caspase-3 (Homo sapiens),90% (active)
same,inhibition,[5],81.9% (active)
same,activity,[15],79.9%
same,activity,[16],79.9%
COc1ccc(-c2cc3ccc(OCc4nn[nH]n4)cc3oc2=O)cc1,inhibition,[2],64% (active)
same,inhibition,[3],63.1% (active)
same,inhibition,[4],87.3% (active)
same,inhibition,Caspase-3 (Homo sapiens),66.2% (active)
same,inhibition,[5],70.6% (active)
same,activity,[15],58.8%
same,activity,[16],56.2%
O=C(Nc1ccc(Cl)cn1)c1ccc2c(c1)OCCO2,inhibition,[2],-5.1% (inactive)
same,inhibition,[3],71.4% (active)
same,inhibition,[4],92.9% (active)
same,inhibition,Caspase-3 (Homo sapiens),82.8% (active)
same,inhibition,[5],76.4% (active)
same,activity,[15],67.6%
same,activity,[16],71.8%
CCN1C(=O)c2cccc3c(N)ccc1c23,inhibition,[2],22% (inactive)
same,inhibition,[3],41.5% (inactive)
same,inhibition,[4],15.6% (inactive)
same,inhibition,Caspase-3 (Homo sapiens),2.1% (inactive)
same,inhibition,[5],-6.4% (inactive)
same,inhibition,[6],70.1% (active)
same,activation (fluorescence interference),[7],2.39% (inactive)
same,IC50,[8],> 100 µM (inactive)
c1c2c(cc3sc(N4CCCCC4)nc13)OCCO2,inhibition,[2],97% (active)
same,inhibition,[3],98.6% (active)
same,inhibition,[4],103% (active)
same,inhibition,Caspase-3 (Homo sapiens),97.5% (active)
same,inhibition,[5],52.1% (active)
same,inhibition,[10],37.5% (inactive)
Cc1ccc2nc(-c3ccc(Br)cc3)cn2c1,inhibition,[2],7.3% (inactive)
same,inhibition,[3],34.4% (inactive)
same,inhibition,[4],70% (active)
same,inhibition,Caspase-3 (Homo sapiens),51.5% (active)
same,inhibition,[5],-8.6% (inactive)
same,inhibition,[10],49.5% (active)
same,inhibition,PEG-3 [13],101%
same,inhibition,PEG-3 [14],88.9%
same,inhibition,Rat fibroblasts (CREF) [18],93.6%
same,inhibition,Rat fibroblasts (CREF) [19],85.5%
COc1cc(/C=C(\C#N)c2nc3ccccc3[nH]2)ccc1O,inhibition,[2],95.1% (active)
same,inhibition,[3],95.1% (active)
same,inhibition,[4],101% (active)
same,inhibition,Caspase-3 (Homo sapiens),93.4% (active)
same,inhibition,[5],66.5% (active)
same,inhibition,[20],78.1% (active)
same,inhibition,[21],-18.3% (inactive)
same,inhibition,Prothrombin (Bos taurus),62.2% (active)
O=C(/C=C/c1ccc2c(c1)OCCO2)c1ccc(O)cc1,inhibition,[2],68.6% (active)
same,inhibition,[3],59% (active)
same,inhibition,[4],72.1% (active)
same,inhibition,Caspase-3 (Homo sapiens),54.3% (active)
same,inhibition,[5],86.9% (active)
same,activity,[15],41%
same,activity,[16],45.6%
CSc1ccc(/C=N/NC(=O)c2cccc(Cl)c2)cc1,inhibition,[2],36.6% (inactive)
same,inhibition,[3],96.5% (active)
same,inhibition,[4],44.1% (inactive)
same,inhibition,Caspase-3 (Homo sapiens),93.6% (active)
same,inhibition,[5],40.2% (inactive)
same,thermal shift relative to vanadate control,[17],9.78% (active)
CC(=O)c1ccc(S(=O)(=O)N2CCN(C(=O)/C=C/c3ccc4ccccc4n3)CC2)cc1,inhibition,[1],85.2% (active)
CCOc1cc(N2CCOCC2)c(OCC)cc1NC(=O)COc1cccc2cccnc12,inhibition,[1],92.7% (active)
c1ccc2c(CCN3CCNC[C@H]3Cc3cccc4ccccc34)cccc2c1,inhibition,[6],24.8% (inactive)
same,activation (fluorescence interference),[7],8.34% (inactive)
O=C(Nc1ccc(C(=O)N2CCOCC2)cc1)Nc1cccc(C(F)(F)F)c1,inhibition,[1],84.2% (active)
same,inhibition,[22],58.5% (active)
same,inhibition,[23],108%
same,inhibition,[24],94.7%
Cc1cccc(NC(=O)c2nc(S(=O)(=O)Cc3ccccc3)ncc2Cl)c1,inhibition,[1],103% (active)
same,inhibition,[10],98.3% (active)
same,inhibition,[22],96.7% (active)
same,inhibition,[11],100% (active)
same,inhibition,[12],103% (active)
same,inhibition,[23],86.6%
same,inhibition,[24],95.1%
same,activity,[15],55.2%
same,activity,[16],98.5%
